In assay [1] the target is human Adenosine A2a Receptor (AdoRA2a), ADORA2A (gene 135) (UniProt P29274). As to the kind of experiment: NVS_GPCR_hAdoRA2a: NovaScreen (NVS) G Protein-Coupled Receptor Assay for human Adenosine A2a Receptor (AdoRA2a) (AID 2283256). In outline:
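Radioligand displacement on HEK293-derived membrane protein, cell-free; filter-based scintillation counting 1.5 hours after dosing, loss of signal vs DMSO. Single-point duplicate screen at 25 uM, actives retested in concentration series.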

Assay [2] in a line: NVS_GPCR_bNPY_NonSelective: NovaScreen (NVS) G Protein-Coupled Receptor Assay for bovine Neuropeptide Y (NPY) Receptor, Non-selective Binding (AID 2283245). In outline: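 Bovine hippocampal membranes incubated 1 hour with radioligand and test chemical. Bound ligand measured by filter-based scintillation counting. Single-concentration screen at 25 uM in duplicate, then concentration-response up to 50 uM.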

Assay [3] has as its target guinea pig Leukotriene D4 Receptor (LTD4), CYSLTR1 (gene 100135514) (UniProt Q2NNR5). In words: NVS_GPCR_gLTD4: NovaScreen (NVS) G Protein-Coupled Receptor Assay for guinea pig Leukotriene D4 Receptor (LTD4) (AID 2283248). In outline:
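Radioligand displacement on guinea pig lung membranes, 1 h incubation, filtration and scintillation counting; DMSO as negative control. Duplicate 25 uM primary screen, then singleton concentration-response up to 50 uM.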

Assay [4] concerns the target human Serotonin, 5-Hydroxytryptamine Receptor 5A (5HT5A), HTR5A (gene 3361) (UniProt P47898). In words: NVS_GPCR_h5HT5A: NovaScreen (NVS) G Protein-Coupled Receptor Assay for human Serotonin, 5-Hydroxytryptamine Receptor 5A (5HT5A) (AID 2283251). In outline: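 Cell-free radioligand displacement binding on HEK293-derived membrane protein, 1 h incubation, filter-based scintillation counting. Primary screen in duplicate at 25 uM, actives followed in concentration series; loss of signal fitted versus DMSO.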

Assay [5] addresses human Serotonin, 5-Hydroxytryptamine Receptor 7 (5HT7), HTR7 (gene 3363) (UniProt P34969). As to the kind of experiment: NVS_GPCR_h5HT7: NovaScreen (NVS) G Protein-Coupled Receptor Assay for human Serotonin, 5-Hydroxytryptamine Receptor 7 (5HT7) (AID 2283255).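 Also: hits reduce specific radioligand binding relative to DMSO.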 In outline: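 Radioligand displacement on membranes from CHO cells expressing human 5HT7, 1 h incubation, filter-based scintillation counting. Primary screen used a single 25 uM concentration in duplicate; actives were followed up in concentration series.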

For assay [6], the target named is human Adrenergic, Beta 1 Receptor (Adrb1), ADRB1 (gene 153) (UniProt P08588). In words: NVS_GPCR_hAdrb1: NovaScreen (NVS) G Protein-Coupled Receptor Assay for human Adrenergic, Beta 1 Receptor (Adrb1) (AID 2283258). In outline: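 Cell-free radioligand displacement on receptor from human neuroepithelioma cells; 2 h after dosing, filter-based scintillation counting. Primary screen in duplicate at 25 uM, actives retested in concentration series; loss of signal vs DMSO baseline.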
human Adrenergic, Beta 1 Receptor (Adrb1), ADRB1 (gene 153), sequence (P08588 whole entry, looked up): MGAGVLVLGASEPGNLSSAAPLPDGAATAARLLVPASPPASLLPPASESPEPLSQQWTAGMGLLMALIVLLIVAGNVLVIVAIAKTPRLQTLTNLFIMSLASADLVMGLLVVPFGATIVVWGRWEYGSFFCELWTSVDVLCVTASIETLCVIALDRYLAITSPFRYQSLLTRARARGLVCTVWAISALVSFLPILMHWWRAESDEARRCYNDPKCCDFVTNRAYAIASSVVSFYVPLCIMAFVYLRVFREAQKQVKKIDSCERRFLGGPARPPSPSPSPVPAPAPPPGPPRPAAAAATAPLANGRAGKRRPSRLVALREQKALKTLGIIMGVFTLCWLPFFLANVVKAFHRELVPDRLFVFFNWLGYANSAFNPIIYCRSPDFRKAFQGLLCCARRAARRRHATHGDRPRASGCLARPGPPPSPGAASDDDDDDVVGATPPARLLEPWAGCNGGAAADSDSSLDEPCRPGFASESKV

Assay [7] deals with human Adrenergic, Alpha 2c Receptor (Adra2C), ADRA2C (gene 152) (UniProt P18825). As to the kind of experiment: NVS_GPCR_hAdra2C: NovaScreen (NVS) G Protein-Coupled Receptor Assay for human Adrenergic, Alpha 2c Receptor (Adra2C) (AID 2283259). In outline: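 Radioligand binding on Sf9-expressed receptor membranes, 1 h after chemical dosing, filter-based scintillation read-out. Loss of binding fitted positively versus DMSO; primary duplicate screen at 25 uM, actives retested in concentration series.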
human Adrenergic, Alpha 2c Receptor (Adra2C), ADRA2C (gene 152), sequence (P18825 whole entry, looked up): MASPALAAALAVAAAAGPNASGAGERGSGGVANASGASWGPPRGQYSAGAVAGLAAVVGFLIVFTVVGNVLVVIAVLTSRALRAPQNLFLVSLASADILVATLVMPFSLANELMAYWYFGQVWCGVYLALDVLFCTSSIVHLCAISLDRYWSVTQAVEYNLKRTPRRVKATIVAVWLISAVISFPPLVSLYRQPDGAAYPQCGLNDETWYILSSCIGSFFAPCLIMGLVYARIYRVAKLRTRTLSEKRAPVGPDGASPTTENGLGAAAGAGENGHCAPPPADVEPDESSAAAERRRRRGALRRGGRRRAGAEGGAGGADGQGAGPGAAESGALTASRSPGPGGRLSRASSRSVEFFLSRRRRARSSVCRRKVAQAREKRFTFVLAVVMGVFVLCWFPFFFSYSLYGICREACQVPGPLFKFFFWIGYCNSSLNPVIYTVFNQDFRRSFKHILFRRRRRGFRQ

Assay [8] concerns the target Type-1 angiotensin II receptor (Homo sapiens) (UniProt P30556). As to the kind of experiment: NVS_GPCR_hAT1: NovaScreen (NVS) G Protein-Coupled Receptor Assay for human Angiotensin II receptor type 1 (AT1) (AID 2283263). In outline:
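Membranes from KAN-TS cells; radioligand competitive displacement, 3 h, filtration and scintillation counting. Single-point duplicate screen at 25 uM, then concentration-response up to 50 uM for hits; loss of signal fitted versus DMSO.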

In assay [9] the target is guinea pig Opioid, Kappa 1 Receptor (OpiateK), OPRK1 (gene 100135587) (UniProt P41144). In words: NVS_GPCR_gOpiateK: NovaScreen (NVS) G Protein-Coupled Receptor Assay for guinea pig Opioid, Kappa 1 Receptor (OpiateK) (AID 2283252).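 Also: radioligand displacement from kappa opioid receptor in guinea pig cerebellar membranes; active means reduced radioligand binding relative to DMSO.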 In outline:
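Signal is scintillation counts of filter-trapped radioligand bound to guinea pig cerebellar membrane receptor, measured 2 hours post-dosing. Activity is loss of binding versus DMSO, first at 25 uM in duplicate, then as concentration series for actives.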

In assay [10] the target is human Serotonin, 5-Hydroxytryptamine Receptor 6 (5HT6), HTR6 (gene 3362) (UniProt P50406). In words: NVS_GPCR_h5HT6: NovaScreen (NVS) G Protein-Coupled Receptor Assay for human Serotonin, 5-Hydroxytryptamine Receptor 6 (5HT6) (AID 2283253). In outline:
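Radioligand binding to 5HT6 in HEK293-derived membranes, cell-free, 1 h after dosing; bound ligand measured by filter-based scintillation counting. Primary screen in duplicate at 25 uM; actives retested in concentration series.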

For assay [11], the system named is rat Monoamine Oxidase, MAO-A, Central (MAOAC), gene 29253. As to the kind of experiment: NVS_ENZ_rMAOAC: NovaScreen (NVS) Enzymatic Assay for rat Monoamine Oxidase, MAO-A, Central (MAOAC) (AID 2283243).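 Also: potency refers to inhibition seen as signal drop below DMSO baseline.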 In outline: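 Steps: rat brain protein extract dosed with test chemical (25 uM, duplicate, primary); incubated 1.5 h; radiolabelled product separated from substrate and counted. Signal loss versus DMSO scored as inhibition.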

In assay [12] the test system is guinea pig Leukotriene B4 Receptor (LTB4), gene 100379538. In words: NVS_GPCR_gLTB4: NovaScreen (NVS) G Protein-Coupled Receptor Assay for guinea pig Leukotriene B4 Receptor (LTB4) (AID 2283247). In outline:
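Radioligand displacement on guinea pig spleen membranes, filter-based scintillation counting 2 h after dosing. Primary duplicate single point at 25 uM; hits over threshold (e.g. 30% inhibition) run in concentration-response up to 50 uM, DMSO baseline.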

Assay [13] concerns the target human Dopamine Receptor D4.4 (DRD4.4), DRD4 (gene 1815) (UniProt P21917). As to the kind of experiment: NVS_GPCR_hDRD4.4: NovaScreen (NVS) G Protein-Coupled Receptor Assay for human Dopamine Receptor D4.4 (DRD4.4) (AID 2283264). In outline: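 Radioligand displacement on human DRD4.4 from CHO-derived membranes, 1 hour incubation, bound counts read by filtration and scintillation. Primary screen in duplicate at 25 uM; actives followed up in concentration series.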

The target of assay [14] is human Endothelin Receptor Type A (ETA), EDNRA (gene 1909) (UniProt P25101). In words: NVS_GPCR_hETA: NovaScreen (NVS) G Protein-Coupled Receptor Assay for human Endothelin Receptor Type A (ETA) (AID 2283265). In outline:
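Cell-free radioligand displacement using SH-SY5Y-derived protein, 3 h incubation, filter-based scintillation counting. Primary screen in duplicate at 25 uM; actives then run in concentration-response up to 50 uM; loss of binding fitted versus DMSO.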

Assay [15] concerns the target human Dopamine Receptor D2 (DRD2), DRD2 (gene 1813) (UniProt P14416). As to the kind of experiment: NVS_GPCR_hDRD2s: NovaScreen (NVS) G Protein-Coupled Receptor Assay for human Dopamine Receptor D2 (DRD2) (AID 2283266). In outline:
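Radioligand displacement used human DRD2 membranes extracted from CHO cells and was read by filter-based scintillation counting after 1.5 hours. Primary screening was in duplicate at 25 uM. Loss of signal versus DMSO was fitted, with concentration series in follow-up.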

In assay [16] the target is Beta-2 adrenergic receptor (Homo sapiens) (UniProt P07550). As to the kind of experiment: NVS_GPCR_hAdrb2: NovaScreen (NVS) G Protein-Coupled Receptor Assay for human Adrenergic, Beta 2 Receptor (Adrb2) (AID 2283261). In outline:
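Filter-based radioligand binding using receptor prepared from CHO cells, 1 h incubation, scintillation counting. Primary screen in duplicate at 25 uM, actives retested in concentration series; loss of binding relative to DMSO.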

The target of assay [17] is human Adrenergic, Beta 3 Receptor (Adrb3), ADRB3 (gene 155) (UniProt P13945). In words: NVS_GPCR_hAdrb3: NovaScreen (NVS) G Protein-Coupled Receptor Assay for human Adrenergic, Beta 3 Receptor (Adrb3) (AID 2283262). In outline: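 Membranes from SK-N-MC cells pretreated with isoproterenol and 8-bromo-cAMP were used in a radioligand competitive displacement binding assay. Binding was read by filter-based scintillation counting 1 hour after dosing. Primary screening was in duplicate at 25 uM, with concentration series in follow-up.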

For assay [18], the system named is guinea pig Muscarinic, Peripheral (Mperiperal) Receptor, Non-selective Binding, gene 100379235. In words: NVS_GPCR_gMPeripheral_NonSelective: NovaScreen (NVS) G Protein-Coupled Receptor Assay for guinea pig Muscarinic, Peripheral (Mperiperal) Receptor, Non-selective Binding (AID 2283250). In outline: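 Guinea pig bladder membranes, radioligand binding read 1 h after dosing by filter scintillation counting; loss of signal vs DMSO. Primary duplicate screen at 25 uM, then concentration-response up to 50 uM.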

Values joined by “and” are separate entries in the source; they are usually repeats but may differ in a detail not shown here. Identical values can stand only once. Records with an inconclusive call do not appear. More than one record can exist for a structure, and the calls need not agree. Active and inactive are the calls of the source. The calls were made as follows: active = hit-call score of the fitted dose curve at least 0.9, where 1 is the maximum; inconclusive = response in the unintended direction; inactive = score below 0.9.

One may read the AC50 as the midpoint of the concentration-response curve, whichever way the signal moves.

human Serotonin, 5-Hydroxytryptamine Receptor 6 (5HT6), HTR6 (gene 3362), sequence (P50406 whole entry, looked up): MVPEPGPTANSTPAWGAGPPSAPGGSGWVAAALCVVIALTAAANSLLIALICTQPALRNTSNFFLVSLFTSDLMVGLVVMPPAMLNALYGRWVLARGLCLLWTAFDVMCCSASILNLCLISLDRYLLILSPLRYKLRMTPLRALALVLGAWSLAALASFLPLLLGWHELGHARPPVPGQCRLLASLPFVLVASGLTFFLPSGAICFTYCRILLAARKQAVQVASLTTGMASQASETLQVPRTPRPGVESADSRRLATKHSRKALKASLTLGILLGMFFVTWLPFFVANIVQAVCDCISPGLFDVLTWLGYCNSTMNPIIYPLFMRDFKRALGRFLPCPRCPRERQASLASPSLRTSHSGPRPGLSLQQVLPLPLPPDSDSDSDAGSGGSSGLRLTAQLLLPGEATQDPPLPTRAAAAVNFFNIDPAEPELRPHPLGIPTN
human Serotonin, 5-Hydroxytryptamine Receptor 5A (5HT5A), HTR5A (gene 3361), sequence (P47898 whole entry, looked up): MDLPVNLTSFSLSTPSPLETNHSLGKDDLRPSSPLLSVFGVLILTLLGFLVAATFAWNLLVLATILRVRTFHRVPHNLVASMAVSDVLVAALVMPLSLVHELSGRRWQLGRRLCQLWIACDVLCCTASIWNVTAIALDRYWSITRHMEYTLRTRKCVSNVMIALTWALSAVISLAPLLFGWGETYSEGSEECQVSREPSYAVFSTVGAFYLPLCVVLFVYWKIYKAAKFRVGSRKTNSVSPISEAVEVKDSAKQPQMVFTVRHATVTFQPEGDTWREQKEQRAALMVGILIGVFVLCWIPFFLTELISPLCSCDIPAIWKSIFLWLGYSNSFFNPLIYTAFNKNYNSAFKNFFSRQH
human Serotonin, 5-Hydroxytryptamine Receptor 7 (5HT7), HTR7 (gene 3363), sequence (P34969 whole entry, looked up): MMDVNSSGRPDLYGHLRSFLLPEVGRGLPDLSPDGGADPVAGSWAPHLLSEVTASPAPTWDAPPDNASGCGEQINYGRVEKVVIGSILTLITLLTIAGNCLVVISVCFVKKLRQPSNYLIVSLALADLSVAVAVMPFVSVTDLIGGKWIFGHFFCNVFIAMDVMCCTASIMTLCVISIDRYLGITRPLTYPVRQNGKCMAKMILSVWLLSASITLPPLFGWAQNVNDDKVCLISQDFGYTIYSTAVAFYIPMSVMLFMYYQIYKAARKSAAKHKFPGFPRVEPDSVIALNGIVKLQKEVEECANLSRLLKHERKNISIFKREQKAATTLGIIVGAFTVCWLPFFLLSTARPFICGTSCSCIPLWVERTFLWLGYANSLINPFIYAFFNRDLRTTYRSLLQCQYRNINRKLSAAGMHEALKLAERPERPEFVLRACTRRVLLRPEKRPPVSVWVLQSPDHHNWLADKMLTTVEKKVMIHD
guinea pig Leukotriene D4 Receptor (LTD4), CYSLTR1 (gene 100135514), sequence (Q2NNR5 whole entry, looked up): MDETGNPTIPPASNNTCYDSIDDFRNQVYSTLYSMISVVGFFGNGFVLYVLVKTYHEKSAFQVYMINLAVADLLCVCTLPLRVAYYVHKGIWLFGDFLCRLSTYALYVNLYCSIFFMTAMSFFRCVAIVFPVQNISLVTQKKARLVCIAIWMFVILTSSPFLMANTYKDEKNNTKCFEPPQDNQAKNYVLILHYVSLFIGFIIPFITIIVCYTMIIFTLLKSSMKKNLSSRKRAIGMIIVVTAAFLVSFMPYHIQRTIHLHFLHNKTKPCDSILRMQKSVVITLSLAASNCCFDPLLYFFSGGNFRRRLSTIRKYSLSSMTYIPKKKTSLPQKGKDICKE
human Dopamine Receptor D2 (DRD2), DRD2 (gene 1813), sequence (P14416 whole entry, looked up): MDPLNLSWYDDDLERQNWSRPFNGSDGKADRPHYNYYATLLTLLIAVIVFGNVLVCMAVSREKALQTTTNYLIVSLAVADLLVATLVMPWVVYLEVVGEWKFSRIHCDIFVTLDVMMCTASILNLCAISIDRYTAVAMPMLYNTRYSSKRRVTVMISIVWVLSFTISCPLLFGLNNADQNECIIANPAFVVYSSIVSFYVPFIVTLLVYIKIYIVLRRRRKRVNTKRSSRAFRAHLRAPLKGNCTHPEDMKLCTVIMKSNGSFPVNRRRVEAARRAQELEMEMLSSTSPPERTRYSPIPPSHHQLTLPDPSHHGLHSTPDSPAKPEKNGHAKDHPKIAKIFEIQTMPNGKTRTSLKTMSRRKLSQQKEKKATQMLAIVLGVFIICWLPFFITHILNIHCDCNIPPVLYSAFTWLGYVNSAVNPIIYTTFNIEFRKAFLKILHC
human Dopamine Receptor D4.4 (DRD4.4), DRD4 (gene 1815), sequence (P21917 whole entry, looked up): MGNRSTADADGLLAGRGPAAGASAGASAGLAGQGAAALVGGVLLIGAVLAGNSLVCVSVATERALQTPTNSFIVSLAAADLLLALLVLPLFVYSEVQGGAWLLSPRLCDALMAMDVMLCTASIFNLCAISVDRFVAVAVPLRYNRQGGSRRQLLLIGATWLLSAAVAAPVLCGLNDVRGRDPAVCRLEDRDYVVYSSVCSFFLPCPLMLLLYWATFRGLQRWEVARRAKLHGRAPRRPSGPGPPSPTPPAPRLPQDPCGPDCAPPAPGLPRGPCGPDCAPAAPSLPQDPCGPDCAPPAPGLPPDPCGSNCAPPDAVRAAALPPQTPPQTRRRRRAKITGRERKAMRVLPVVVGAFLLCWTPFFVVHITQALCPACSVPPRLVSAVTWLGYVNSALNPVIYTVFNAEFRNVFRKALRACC
Type-1 angiotensin II receptor (Homo sapiens), sequence (P30556 whole entry, looked up): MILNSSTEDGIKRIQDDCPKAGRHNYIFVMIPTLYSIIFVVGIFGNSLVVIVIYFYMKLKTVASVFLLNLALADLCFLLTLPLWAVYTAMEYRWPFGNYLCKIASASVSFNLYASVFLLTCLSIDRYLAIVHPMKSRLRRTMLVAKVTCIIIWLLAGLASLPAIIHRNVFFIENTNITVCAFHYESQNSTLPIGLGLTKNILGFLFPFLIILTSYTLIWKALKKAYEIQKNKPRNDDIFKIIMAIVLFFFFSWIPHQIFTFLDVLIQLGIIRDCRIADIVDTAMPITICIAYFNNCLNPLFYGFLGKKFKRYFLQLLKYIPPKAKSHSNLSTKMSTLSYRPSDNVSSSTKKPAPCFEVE
human Adenosine A2a Receptor (AdoRA2a), ADORA2A (gene 135), sequence (P29274 whole entry, looked up): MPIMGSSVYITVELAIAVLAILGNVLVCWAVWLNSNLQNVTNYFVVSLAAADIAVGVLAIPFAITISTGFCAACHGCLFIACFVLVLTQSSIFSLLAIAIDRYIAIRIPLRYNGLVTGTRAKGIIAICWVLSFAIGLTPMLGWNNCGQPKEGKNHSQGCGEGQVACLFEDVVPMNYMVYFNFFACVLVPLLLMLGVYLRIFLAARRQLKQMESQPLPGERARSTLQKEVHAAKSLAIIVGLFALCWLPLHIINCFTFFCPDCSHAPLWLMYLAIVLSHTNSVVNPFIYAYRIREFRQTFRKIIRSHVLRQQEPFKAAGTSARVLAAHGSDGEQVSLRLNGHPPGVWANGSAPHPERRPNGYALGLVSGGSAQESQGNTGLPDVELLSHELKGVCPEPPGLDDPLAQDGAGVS
human Endothelin Receptor Type A (ETA), EDNRA (gene 1909), sequence (P25101 whole entry, looked up): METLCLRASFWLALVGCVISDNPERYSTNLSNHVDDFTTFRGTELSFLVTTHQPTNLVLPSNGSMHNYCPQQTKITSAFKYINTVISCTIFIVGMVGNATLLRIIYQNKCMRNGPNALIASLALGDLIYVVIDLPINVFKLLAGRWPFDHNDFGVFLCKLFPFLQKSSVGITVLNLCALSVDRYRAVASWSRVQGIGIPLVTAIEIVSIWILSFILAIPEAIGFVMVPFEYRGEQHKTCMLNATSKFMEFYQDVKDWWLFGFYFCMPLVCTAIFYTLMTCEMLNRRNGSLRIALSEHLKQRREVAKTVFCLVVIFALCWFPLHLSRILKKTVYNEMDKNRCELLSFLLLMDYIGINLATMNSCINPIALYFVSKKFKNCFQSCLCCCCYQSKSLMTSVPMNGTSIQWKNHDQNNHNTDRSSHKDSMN

`ClC1C(Cl)C(Cl)C(Cl)C(Cl)C1Cl` (stereo not drawn): in [1], the AC50 is 15.6 µM (active).
Take `CC[C@H](C)[C@H]1O[C@]2(C=C[C@@H]1C)C[C@@H]1C[C@@H](C/C=C(\C)[C@@H](O[C@H]3C[C@H](OC)[C@@H](O[C@H]4C[C@H](OC)[C@@H](O)[C@H](C)O4)[C@H](C)O3)[C@@H](C)/C=C/C=C3\CO[C@@H]4[C@H](O)C(C)=C[C@@H](C(=O)O1)[C@]34O)O2` (tested in a mixture with another compound): the outcome in assay [2] was inactive. In addition, the half-maximal activity concentration (AC50) in [3] was 25 µM (active); in [4], 3.1 µM (active); in assay [5], 6.77 µM (active); in [6], 6.87 µM (active); in [7], 6.06 µM (active); in [8], 8.16 µM (active).
Regarding `CCOCN(C(=O)CCl)c1c(C)cccc1CC`, the result in assay [9], in assay [10] and in assay [8] was inactive.
`CC(C)(C)C(O)/C(=C\c1ccc(Cl)cc1Cl)n1cncn1` (stereo not drawn): the outcome in assay [4] and in assay [10] was inactive.
As for `COC(=O)c1ccccc1CS(=O)(=O)NC(=O)Nc1nc(OC)cc(OC)n1`, the AC50 in assay [11] is 25 µM (active).
With `O=S(=O)(O)C(F)(F)C(F)(F)C(F)(F)C(F)(F)C(F)(F)C(F)(F)C(F)(F)C(F)(F)F`, the concentration at half-maximal activity (AC50) was 13.1 µM (active) [middle of 4 runs] in assay [12]; 24 µM (active) [middle of 4 runs] in assay [3]; 35.1 µM (active) and 11.6 µM (active) and 33.8 µM (active) in [4]; 32.7 µM (active) and 42.8 µM (active) in assay [10]; 6.51 µM (active) and 25 µM (active) and 24 µM (active) in assay [5]; 6.28 µM (active) [middle of 5 runs] in [1]. Besides, the AC50 in assay [6] was 37 µM (active) and 31.2 µM (active) and 29.9 µM (active); in [8] it was 49.6 µM (active); in [13], 25 µM (active) and 16.3 µM (active) and 24 µM (active); in [15], 7.24 µM (active). The outcome in [12], in assay [3], in assay [4], in [8], in assay [13] and in assay [14] was inactive.
Take `COc1nn(CSP(=S)(OC)OC)c(=O)s1`: in assay [16], the AC50 is 6.74 µM (active).
As for `Oc1cc(Cl)ccc1Oc1ccc(Cl)cc1Cl`, the figures for the AC50 in assay [11], in [6] and in assay [7] were 38.9 µM (active), 37.5 µM (active) and 6.8 µM (active), respectively. For the same compound, the compound was classed as inactive in [5], in assay [14] and in assay [15].
Consider `COP(=S)(OC)Oc1ccc([N+](=O)[O-])cc1`, for which the AC50 in assay [12] was 10.5 µM (active); in assay [17] it was 12.5 µM (active).
Take `C#CCN1C(=O)COc2cc(F)c(N3C(=O)C4=C(CCCC4)C3=O)cc21`: the concentration at half-maximal activity (AC50) in [11] is 6.93 µM (active).
For the compound `O=C(O)C(F)(F)C(F)(F)C(F)(F)C(F)(F)C(F)(F)C(F)(F)C(F)(F)F`, the values for the half-maximal activity concentration (AC50) in assay [12] and in [1] were 18.5 µM (active) and 11 µM (active), respectively. The compound was classed as inactive in [3], in assay [18], in assay [4], in assay [7], in [8] and in assay [15].

The values above are taken from PubChem BioAssay (EPA / NIEHS).
